According to PubChem BioAssay (NCATS):
Records with an inconclusive call do not appear. A call without a number means that no potency is given here. A number with no mark means an inactive call. Calls of active or inactive are those of the source. Calls come from the whole dose curve; as a rule, active = well fitted cell-killing curve with a large enough effect; inconclusive = small, poorly fitted or top-dose-only effect, or effect the other way; inactive = no such curve, though single readings can be large or run the other way.

Tests used:
[1] = Quantitative High-Throughput drug screen in 47 multiple myeloma cell lines against the NCATS MIPE library collection: MM1R_ATCC cell viability assay (AID 1918981); note: nearly all actives have a fitted effect of over 35% in size; note: potency is the fitted concentration of half-maximal effect
Method in brief: (§1)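 Readout: median RLU from CellTiter-Glo after 5 min at room temperature. Preceding step was 48 h drug treatment of 500 cells/well at 37 °C, 5% CO2, with DMSO-only and media-only control wells.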

[2] = Quantitative High-Throughput drug screen in 47 multiple myeloma cell lines against the NCATS MIPE library collection: LP1_DSMZ cell viability assay (AID 1918982); note: nearly all actives have a fitted effect of over 35% in size; note: potency is the fitted concentration of half-maximal effect
Method in brief: as §1

[3] = Quantitative High-Throughput drug screen in 47 multiple myeloma cell lines against the NCATS MIPE library collection: KMS28PE_JCRB cell viability assay (AID 1918983); note: nearly all actives have a fitted effect of over 35% in size; note: potency is the fitted concentration of half-maximal effect
Method in brief: as §1

[4] = Quantitative High-Throughput drug screen in 47 multiple myeloma cell lines against the NCATS MIPE library collection: L363_DSMZ cell viability assay (AID 1918984); conditions: L363 myeloma viability, CellTiter-Glo ATP luminescence, 48 h; viability (% of control): at 45.8 µM (top of the series); note: nearly all actives have a fitted effect of over 40% in size; note: potency is the fitted concentration of half-maximal effect
Method in brief: as §1

[5] = Quantitative High-Throughput drug screen in 47 multiple myeloma cell lines against the NCATS MIPE library collection: OCIMY5_PLB cell viability assay (AID 1918988); note: nearly all actives have a fitted effect of over 65% in size; note: potency is the fitted concentration of half-maximal effect
Method in brief: as §1

[6] = Quantitative High-Throughput drug screen in 47 multiple myeloma cell lines against the NCATS MIPE library collection: OPM1_PLB cell viability assay (AID 1918989); note: nearly all actives have a fitted effect of over 40% in size; note: potency is the fitted concentration of half-maximal effect
Method in brief: as §1

[7] = Quantitative High-Throughput drug screen in 47 multiple myeloma cell lines against the NCATS MIPE library collection: SKMM1_PLB cell viability assay (AID 1919863); conditions: SKMM1 myeloma viability, CellTiter-Glo ATP, 48 h; viability: active compounds read low; note: nearly all actives have a fitted effect of over 35% in size; note: potency is the fitted concentration of half-maximal effect
Method in brief: as §1

[8] = Quantitative High-Throughput drug screen in 47 multiple myeloma cell lines against the NCATS MIPE library collection: XG1_PLB cell viability assay (AID 1919866); note: nearly all actives have a fitted effect of over 35% in size; note: potency is the fitted concentration of half-maximal effect
Method in brief: as §1

[9] = Quantitative High-Throughput drug screen in 47 multiple myeloma cell lines against the NCATS MIPE library collection: UTMC2_PLB cell viability assay (AID 1919868); conditions: CellTiter-Glo ATP luminescence, 48 h; viability (% of DMSO control): at 45.8 µM (top of the series); note: nearly all actives have a fitted effect of over 55% in size; note: potency is the fitted concentration of half-maximal effect
Method in brief: as §1

[10] = Quantitative High-Throughput drug screen in 47 multiple myeloma cell lines against the NCATS MIPE library collection: PE2_PLB cell viability assay (AID 1919869); note: nearly all actives have a fitted effect of over 35% in size; note: potency is the fitted concentration of half-maximal effect
Method in brief: as §1

[11] = Quantitative High-Throughput drug screen in 47 multiple myeloma cell lines against the NCATS MIPE library collection: PCM6_Riken cell viability assay (AID 1919870); note: nearly all actives have a fitted effect of over 30% in size
Method in brief: as §1

[12] = Quantitative High-Throughput drug screen in 47 multiple myeloma cell lines against the NCATS MIPE library collection: RPMI8226_ATCC cell viability assay (AID 1919871); note: nearly all actives have a fitted effect of over 30% in size; note: potency is the fitted concentration of half-maximal effect
Method in brief: as §1

[13] = Quantitative High-Throughput drug screen in 47 multiple myeloma cell lines against the NCATS MIPE library collection: OPM2_DSMZ cell viability assay (AID 1919872); note: nearly all actives have a fitted effect of over 30% in size; note: potency is the fitted concentration of half-maximal effect
Method in brief: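 Relative luminescence from CellTiter-Glo served as the viability signal, referenced to DMSO-treated (100%) and cell-free medium (0%) controls. Treatment lasted 48 hours at 37C with 500 cells per well.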

[14] = Quantitative High-Throughput drug screen in 47 multiple myeloma cell lines against the NCATS MIPE library collection: KMS11_JCRBsus cell viability assay (AID 1919873); note: nearly all actives have a fitted effect of over 50% in size; note: potency is the fitted concentration of half-maximal effect
Method in brief: as §1

[15] = Quantitative High-Throughput drug screen in 47 multiple myeloma cell lines against the NCATS MIPE library collection: U266_ATCC cell viability assay (AID 1919864); note: nearly all actives have a fitted effect of over 35% in size; note: potency is the fitted concentration of half-maximal effect
Method in brief: as §1

[16] = Quantitative High-Throughput drug screen in 47 multiple myeloma cell lines against the NCATS MIPE library collection: KMS34_JCRB cell viability assay (AID 1918985); note: nearly all actives have a fitted effect of over 40% in size; note: potency is the fitted concentration of half-maximal effect
Method in brief: as §1

[17] = Quantitative High-Throughput drug screen in 47 multiple myeloma cell lines against the NCATS MIPE library collection: OCIMY7_PLB cell viability assay (AID 1918987); conditions: OCI-MY7 myeloma viability, CellTiter-Glo ATP, 48 h; viability (% of DMSO): at 45.8 µM (top of the series); note: nearly all actives have a fitted effect of over 65% in size; note: potency is the fitted concentration of half-maximal effect
Method in brief: as §1

[18] = Quantitative High-Throughput drug screen in 47 multiple myeloma cell lines against the NCATS MIPE library collection: XG6_PLB cell viability assay (AID 1919865); note: nearly all actives have a fitted effect of over 40% in size; note: potency is the fitted concentration of half-maximal effect
Method in brief: as §1

[19] = Quantitative High-Throughput drug screen in 47 multiple myeloma cell lines against the NCATS MIPE library collection: VP6_DJ cell viability assay (AID 1919867); note: nearly all actives have a fitted effect of over 40% in size; note: potency is the fitted concentration of half-maximal effect
Method in brief: as §1

[20] = Quantitative High-Throughput drug screen in 47 multiple myeloma cell lines against the NCATS MIPE library collection: KMS28BM_JCRB cell viability assay (AID 1919874); note: nearly all actives have a fitted effect of over 35% in size; note: potency is the fitted concentration of half-maximal effect
Method in brief: as §1

SMILES: Nc1ccn([C@@H]2O[C@H](CO)[C@@H](O)[C@H]2O)c(=O)n1
- Potency [1]: 0.0526 µM (active)
- Potency [2]: inactive
- Potency [3]: inactive
- Potency [4]: inactive
- Potency [5]: inactive
- Potency [6]: inactive
- viability [7]: 113%
- Potency [8]: inactive
- Potency [9]: 0.001 µM (active)
- Potency [10]: inactive
- Potency [11]: inactive
- Potency [12]: inactive
- Potency [13]: inactive
- Potency [14]: inactive

SMILES: CN(C)CCCNC(=O)c1ccc(-c2cc(O)c3ncccc3c2)cc1
- Potency [1]: 20.9 µM (active)
- Potency [2]: 8.33 µM (active)
- Potency [3]: 9.35 µM (active)
- Potency [4]: 20.9 µM (active)
- Potency [5]: 20.9 µM (active)
- Potency [6]: 16.6 µM (active)
- Potency [7]: 14.8 µM (active)
- Potency [15]: 20.9 µM (active)
- Potency [12]: 18.7 µM (active)
- Potency [14]: 23.5 µM (active)

SMILES: CC1(C)C(N(O)C(=O)Nc2ccc(Cl)cc2)N(c2ccc(Cl)cc2)C(=O)N1CC(=O)NN=CC=Cc1ccc([N+](=O)[O-])o1 (stereo unspecified)
- Potency [1]: 5.26 µM (active)
- Potency [2]: 16.6 µM (active)
- Potency [3]: 8.33 µM (active)
- Potency [16]: 7.43 µM (active)
- Potency [17]: 5.9 µM (active)
- Potency [5]: 7.43 µM (active)
- Potency [6]: 11.8 µM (active)
- Potency [7]: 13.2 µM (active)
- Potency [15]: 10.5 µM (active)
- Potency [18]: 10.5 µM (active)
- Potency [8]: 8.33 µM (active)
- Potency [19]: 8.33 µM (active)
- Potency [9]: 13.2 µM (active)
- Potency [10]: 6.62 µM (active)
- Potency [12]: 11.8 µM (active)
- Potency [13]: 18.7 µM (active)
- Potency [20]: 8.33 µM (active)

SMILES: OC[C@H]1O[C@@H](O[C@H]2[C@@H](O)[C@@](O)(CO)O[C@@H]2CO)[C@H](O)[C@@H](O)[C@@H]1O
- Potency [1]: inactive
- Potency [2]: inactive
- Potency [3]: inactive
- Potency [4]: inactive
- Potency [16]: inactive
- Potency [17]: inactive
- Potency [5]: inactive
- Potency [6]: inactive
- viability [7]: 96.6%
- Potency [15]: inactive
- Potency [18]: inactive
- Potency [8]: 3.72 µM (active)
- Potency [9]: inactive
- Potency [12]: inactive
- Potency [13]: inactive
- Potency [14]: inactive

SMILES: CC1(C)OC2CC3C4CC(F)C5=CC(=O)C=CC5(C)C4C(O)CC3(C)[C@]2(C(=O)CO)O1 (stereo partly specified)
- Potency [1]: inactive
- Potency [2]: 0.0023 µM (active)
- Potency [3]: inactive
- Potency [4]: 0.132 µM (active)
- Potency [16]: 0.0209 µM (active)
- Potency [6]: inactive
- viability [7]: 131%
- Potency [15]: inactive
- Potency [19]: 3.32 µM (active)
- Potency [11]: inactive
- Potency [12]: 0.0118 µM (active)
- Potency [13]: inactive
- Potency [14]: 0.0264 µM (active)
- Potency [20]: inactive

SMILES: CCNC(=O)CCCC=CC[C@@H]1[C@H](C=CC(O)CCc2ccccc2)[C@@H](O)C[C@@H]1O (stereo partly specified)
- Potency [1]: 26.4 µM (active)
- Potency [2]: inactive
- Potency [3]: inactive
- Potency [4]: inactive
- Potency [5]: 26.4 µM (active)
- Potency [6]: inactive
- Potency [15]: inactive
- Potency [18]: inactive
- Potency [8]: inactive
- Potency [19]: inactive
- Potency [9]: inactive
- Potency [10]: inactive
- Potency [11]: inactive
- Potency [12]: 16.6 µM (active)
- Potency [20]: 3.32 µM (active)
